Assay outcomes deposited in PubChem BioAssay by The Scripps Research Institute Molecular Screening Center.
PAFAH1B3 inh = PAFAH1B3 (human) inhibition; Q15102; recombinant PAFAH1B3, FP-rhodamine probe, fluorescence polarization; inhibition, % at 3.39 µM; 0.28% of 340,000 active;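 active means inhibition above the screen-wide average of all tested compounds plus 3 SD, cut at about 25% in these data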;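 further: 0% = enzyme with DMSO only and 100% = wells lacking PAFAH1B3 protein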
rCAG RNA binder = binds r(CAG) RNA repeats; inhibition, % at 3 µM; 1.3% of 370,000 active; r(CAG) RNA repeat, TO-PRO-1 dye displacement fluorescence;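 active means inhibition above the plate cutoff, the mean of all test compounds on that plate plus 3 SD, cut at about 35% in these data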;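 further: 0% = DMSO alone and 100% = 100 µM mitoxantrone as full dye displacement; higher means more dye released from RNA so lower well fluorescence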
PAFAH1B2 inh = PAFAH1B2 (human) inhibition; AID 492953; P68402; recombinant PAFAH1B2, FP-rhodamine activity probe, fluorescence polarization; inhibition, % at 3.39 µM; 1.2% of 340,000 active;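 active means inhibition above the mean of all tested compounds plus 3 SD, cut at about 24% in these data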;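 further: 0% = enzyme with DMSO and 100% = wells lacking PAFAH1B2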
Target sequence (P68402 whole entry, looked up): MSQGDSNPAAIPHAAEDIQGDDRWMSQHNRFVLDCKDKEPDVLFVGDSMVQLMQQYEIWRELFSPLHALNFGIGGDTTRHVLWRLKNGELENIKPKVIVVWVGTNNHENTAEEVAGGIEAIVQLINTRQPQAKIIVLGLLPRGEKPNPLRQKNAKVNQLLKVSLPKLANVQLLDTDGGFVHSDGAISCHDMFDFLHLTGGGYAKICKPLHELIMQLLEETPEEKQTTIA
EBNA-1 inhibitor = blocks EBNA-1 binding to DNA; EBNA-1 DNA binding, fluorescence polarization; inhibition, % at 14.8 µM; 0.34% of 300,000 active; AID 1950; in the data active means inhibition above about 28%
ZTA counter = counter-screen for EBNA-1 inhibitors: inhibitors of Epstein-Barr virus ZTA; inhibition, % at 11 µM; ZTA-DNA binding, fluorescence polarization; AID 2234; P03206; 0.15% of 320,000 active; in the data active means inhibition above about 33%
Target sequence (P03206 whole entry, looked up): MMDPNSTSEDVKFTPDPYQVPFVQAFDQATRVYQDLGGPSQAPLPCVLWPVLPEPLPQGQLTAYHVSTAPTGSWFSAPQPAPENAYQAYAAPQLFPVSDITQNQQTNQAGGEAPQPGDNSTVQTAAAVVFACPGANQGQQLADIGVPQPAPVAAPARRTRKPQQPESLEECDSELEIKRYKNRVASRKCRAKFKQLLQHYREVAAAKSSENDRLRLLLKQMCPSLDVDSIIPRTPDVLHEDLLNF
PAFAH2 FP inh = inhibitors of human PAFAH2 | Q99487 | recombinant PAFAH2, FP-rhodamine activity probe, fluorescence polarization | inhibition, % at 3.39 µM | 0.99% of 340,000 active;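 active means inhibition above the mean over all tested compounds plus 3 SD, cut at about 30% in these data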;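 further: inhibitors block probe labeling of enzyme so polarization drops; 0% = enzyme with DMSO and 100% = wells lacking PAFAH2 protein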
* marks the source's active call; other numbers are inactive results; nt = not tested or not shown. The list is not random: actives were taken first. Their share in the collection is about 2.9%.

SMILES	PAFAH1B3 inh	rCAG RNA binder	PAFAH1B2 inh	EBNA-1 inhibitor	ZTA counter	PAFAH2 FP inh
CN(c1ccccc1)S(=O)(=O)c1cccc(C(=O)OCC(=O)NCc2ccco2)c1	7	-3	6	3	7	24
O=C(NCc1ccc(Cl)cc1)c1ccccc1CCc1ccccc1	-1	-4	16	31*	-11	-3
O=C(Cc1ccc(Br)cc1)NCCc1ccc(Cl)cc1Cl	-2	0	27*	3	2	-4
CC(=O)OCC(=O)Nc1ccc(SC(F)F)cc1	1	-2	5	1	-15	5
O=C(CCSCc1ccc(Cl)cc1)NC1CCCC1	1	0	27*	-1	-9	-2
COc1ccc(NC(=O)Nc2cccc3c2O[C@H](CN(C)C(=O)Nc2ccc(C(F)(F)F)cc2)[C@@H](C)CN([C@H](C)CO)C3=O)cc1	3	nt	68*	nt	nt	-8
C=CCn1c(SCC(=O)c2ccc(O)c(O)c2)nnc1-c1cccc(Cl)c1	5	21	5	nt	-9	39*
CCOC(=O)[C@]12CCCCC/C=C\1N(CCc1ccc(Cl)cc1)C(=O)[C@H]2CC(=O)NCCCN1CCCC1=O	nt	1	nt	nt	nt	nt
CC(=O)Nc1ccc(NC(=O)C(C)OC(=O)CSc2ccc(Br)cc2C)cc1 (stereo unspecified)	-4	1	24*	5	-5	10
CCOC(=O)[C@]12CCC=C1N(Cc1ccco1)C(=O)[C@H](CC(=O)N1CCN(C(=O)c3ccco3)CC1)C2	nt	11	nt	nt	nt	nt
C/C(N)=C(/C#N)C(=O)COC(=O)CSc1ccccc1	-7	3	26*	-12	6	-8
Cc1ccc(OCC(=O)NC(C)c2ccccc2)cc1 (stereo unspecified)	1	-8	7	-12	-22	0
Cc1ccccc1NC(=O)Nc1ccc2c(c1)C(=O)N(C)[C@H]1CC[C@H](CC(=O)NCC3CC3)O[C@@H]1CO2	nt	2	nt	nt	nt	nt
CC(=O)c1cccc(-c2ccc3c(=O)[nH]c(Nc4ccccc4)cc3c2)c1	52*	29	13	11	-3	23
COc1ccc(/C(O)=C/C(=O)C(=O)NNC(=O)c2ccccc2)cc1	11	25	4	-15	5	-1
Cc1ccccc1CSCCNC(=O)CCSc1ccccc1	2	-8	18	-4	1	1
Cc1cccc(NC(=O)/C(C#N)=C/c2ccc(F)cc2)n1	3	-1	8	7	-1	2
CCOc1cc(C2Nc3cccc4cccc(c34)N2)ccc1O	40*	nt	27*	-23	-13	41*
CC(=O)CC(=O)O[C@@H]1C=C[C@H](NC(=O)OC(C)(C)C)C1	nt	1	nt	nt	nt	nt
COCCCNC(=O)COc1cc2c(c3oc(=O)c(C)c(C)c13)CCC(C)(C)O2	-1	0	7	0	-1	68*
CC(C)(C)c1ccc(S(=O)(=O)N2CCN(C(=O)C(=O)c3cccc(C(F)(F)F)c3)CC2)cc1	nt	3	nt	nt	nt	nt
CCCCNS(=O)(=O)c1ccc2nc(SCC(N)=O)[nH]c2c1	9	-2	-2	3	-3	-2
C=CCN1C(=O)/C(=C/c2ccc(O)c(OC)c2)S/C1=N/c1nccs1	-21	35	-12	2	1	-9
CCCCCCNC(=O)C1CSCCS(=O)(=O)N1Cc1ccccc1 (stereo unspecified)	nt	-4	nt	nt	nt	nt
Cc1c(NS(=O)(=O)c2ccc(NC(=O)CCC(=O)O)cc2)c(=O)n(-c2ccccc2)n1C	8	1	2	-1	-23	2
SMILES	PAFAH1B3 inh	rCAG RNA binder	PAFAH1B2 inh	EBNA-1 inhibitor	ZTA counter	PAFAH2 FP inh
O=[N+]([O-])c1cc([N+](=O)[O-])c2c(=Nc3ccccc3)n(-c3ccccc3)n(O)c2c1	24	33	17	-6	4	20
O=c1[nH]c2ccc(S(=O)(=O)N3CCCC3)cc2o1	nt	2	nt	nt	nt	nt
Cc1nnc(SCC(=O)Nc2nc(-c3ccc(F)cc3)cs2)[nH]c1=O	5	3	30*	6	4	2
Cc1ccc(NC(=O)COC(=O)c2ccc([N+](=O)[O-])s2)c(C)c1	28*	-5	16	2	9	39*
Cc1ccc(CN=C2NC(=O)C(CC(=O)NCCc3ccccc3)S2)cc1 (stereo unspecified)	-1	nt	42*	5	9	0
Cn1cc([C@]2(O)C(=O)Nc3ccc(Br)cc32)c2ccccc21	nt	3	nt	nt	nt	nt
Cc1ccc(NC2=C(N3CCOCC3)C(=O)c3ccccc3C2=O)cc1	33*	4	8	-2	-2	33*
O=C(CSc1ccc(F)cc1)Nc1ccccc1N1CCOCC1	13	-5	26*	-13	-4	1
COc1ccc(C2C(C(=O)N3CCCCC3C)CC(=O)N2c2ccc(OC)cc2)cc1 (stereo unspecified)	nt	2	nt	nt	nt	nt
Cc1ccc(S(=O)(=O)NNC(=O)CCC(=O)Nc2ccc(C)cc2C)cc1	1	-4	0	6	15	-9
COC(=O)Nc1ccc(S(=O)(=O)N2CCC(C)CC2)cc1	-5	-1	25*	1	2	9
O=C1CN(C(=O)COC(=O)c2ccc([N+](=O)[O-])s2)c2ccccc2N1	46*	nt	14	nt	nt	32*
CCOC(=O)c1c(NC(=O)c2ccco2)sc2c1CCCCC2	-3	2	1	1	4	3
CNC(=O)c1cccc(NC(=O)c2cc(-c3ccccc3)nc3c2cnn3C(C)C)c1	-34	7	-18	nt	-4	-38
Cc1ccc(SCCC(=O)OCC(=O)Nc2ccc(S(N)(=O)=O)cc2)cc1	-3	9	24*	-1	-5	-7
COc1cc2c(c(OC)c1OC)C1(CCCCC1)CC2NS(=O)(=O)C(C)C (stereo unspecified)	nt	4	nt	nt	nt	nt
O=c1cc(-c2ccccc2)nc2nc(SCc3ccccc3)[nH]n12	6	8	5	0	2	41*
Cc1nn(-c2ccccc2)c2sc(C(=O)NC3CCCc4ccccc43)cc12 (stereo unspecified)	nt	10	nt	nt	nt	nt
O=C1C(=O)c2ccc(-c3ccccc3)cc2-c2ccccc21	58*	6	9	-6	6	51*
CC(C)(C)c1ccc(CCC(CC(=O)O)CC(=O)O)cc1	14	5	27*	-8	-9	-1
O=C(COC(=O)C1CC2C=CC1C2)Nc1ccccc1F (stereo unspecified)	3	-6	-1	6	9	34*
COc1ccccc1-c1n[nH]c(=S)n1-c1ccccc1	-1	2	25*	15	6	7
C1CCCCCC2(CCCCC1)OCC(CN1CCOCC1)O2 (stereo unspecified)	6	-4	26*	10	5	9
COc1ccc(S[C@]2(C(=O)N(C)C)CC(=O)N(C(=O)Nc3ccc(C)c(Cl)c3)[C@@H]2c2ccc(OC)cc2)cc1	nt	9	nt	nt	nt	nt
O=C(Nc1ccc(S(=O)(=O)Nc2nccs2)cc1)c1ccc(=O)[nH]c1	30*	25	12	-6	-8	10
N#CC1=C(N)c2ccccc2CC12CCCCC2	-5	-4	35*	3	5	4
COC(=O)c1sc2ccccc2c1NC(=O)c1ccc(S(=O)(=O)N2CC(C)CC(C)C2)cc1 (stereo unspecified)	-2	2	-4	8	-1	-5
